The source of these data is PubChem BioAssay (Tox21).

Molecules are shown by their SMILES. Inconclusive results are not listed. Activity calls are given as the source filed them. Calls follow the shape of the dose curve; as a rule, active = well fitted activation curve with a large enough effect in the signal ratio in the repeat runs (not every such curve was filed as active); inconclusive = weak or mixed curves, or effect the other way; inactive = no such curve, though single readings can be large or run the other way; the % refers to the signal ratio.
% is scaled to controls: 0 for no effect and ±100 for the full control effect; potency is read from the fitted curve at half-maximal effect.

For this assay, the target named is Peroxisome proliferator-activated receptor gamma (Homo sapiens) (UniProt P37231). As to the kind of experiment: qHTS assay to identify small molecule agonists of the peroxisome proliferator-activated receptor gamma (PPARg) signaling pathway (AID 743094). The note with it: HEK293H PPARg-UAS-bla, beta-lactamase FRET ratio, 17 h; series mostly up to 57 µM; activation: at the top concentration. From the text: U.S. Tox21 Program National Center for Advancing Translational Sciences [NCATS] NIH Chemical Genomics Center [NCGC] U.S. Environmental Protection Agency [EPA] National Institutes of Environmental Health Sciences [NIEHS] National Toxicology Program [NTP] U.S. Food and Drug Administration [FDA] Tox21 Assay Overview: The peroxisome proliferator-activated receptors (PPARs) are lipid-activated transcription factors of the nuclear receptor superfamily with three distinct subtypes namely PPAR alpha, PPAR delta (also called PPAR beta) and PPAR gamma (PPARg). All these subtypes heterodimerize with Retinoid X receptor (RXR) and these heterodimers regulate transcription of various genes. PPAR-gamma receptor (glitazone receptor) is involved in the regulation of glucose and lipid metabolism. To identify the compounds that activate PPAR-gamma signaling, GeneBLAzer PPAR gamma UAS-bla HEK293H cell line (Invitrogen, Carlsbad, CA, USA) containing a beta-lactamase reporter gene under control of the control of an upstream activator sequence (UAS) stably integrated into HEK293H cells was used to screen Tox21 compound library.
Chain of Peroxisome proliferator-activated receptor gamma (Homo sapiens) (P37231 whole entry, looked up): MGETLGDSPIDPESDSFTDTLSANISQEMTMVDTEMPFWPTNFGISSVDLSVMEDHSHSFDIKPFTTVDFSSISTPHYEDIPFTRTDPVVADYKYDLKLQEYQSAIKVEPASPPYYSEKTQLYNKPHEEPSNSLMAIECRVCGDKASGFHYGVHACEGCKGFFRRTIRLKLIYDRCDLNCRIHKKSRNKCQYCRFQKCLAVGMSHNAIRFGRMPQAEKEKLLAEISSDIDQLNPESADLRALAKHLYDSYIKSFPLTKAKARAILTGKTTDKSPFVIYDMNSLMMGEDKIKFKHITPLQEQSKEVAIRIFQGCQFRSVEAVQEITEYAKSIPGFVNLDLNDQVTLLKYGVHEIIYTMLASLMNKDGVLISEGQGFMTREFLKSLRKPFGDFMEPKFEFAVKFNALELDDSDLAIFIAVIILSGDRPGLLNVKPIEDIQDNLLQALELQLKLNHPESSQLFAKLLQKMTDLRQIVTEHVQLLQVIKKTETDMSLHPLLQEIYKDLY
Tox21 Assay Protocol Summary: PPARg-bla cells were dispensed at 3000 cells/6uL/well in 1536-well black wall/clear bottom plates using a Multidrop Combi (Thermo Fisher Scientific, Waltham, MA) dispenser. After the assay plates were incubated at 37C and 5% CO2 for 5 h, 23 nL of compounds dissolved in DMSO, positive controls or DMSO only was transferred to the assay plate by a Pintool station (Kalypsys, San Diego, CA). The assay plates were incubated at 37C for 17 h. After 1 uL of LiveBLAzerTM B/G FRET substrate was added using a Bioraptr Flying Reagent Dispenser (FRD) workstation (Beckman Coulter, Indianapolis, IN, USA), the plates were incubated at room temperature for 1 h, and fluorescence intensity was measured by an Envision plate reader (PerkinElmer, Shelton, CT).
In general terms: Quantitative high-throughput screening tests each substance at several concentrations.
Turning to `O=C(O)CNc1ccccc1`, the “activation” value was -0.122% (inactive).
Turning to `C/C(=C(\CCO)SS/C(CCO)=C(\C)N(C=O)Cc1cnc(C)nc1N)N(C=O)Cc1cnc(C)nc1N`, the “activation” value was 0.353% (inactive).
Take `C[C@H]1C[C@H]2[C@@H]3CCC4=CC(=O)C=C[C@]4(C)[C@@]3(F)[C@@H](O)C[C@]2(C)[C@@]1(O)C(=O)COP(=O)(O)O`: the “activation” value is 0.711% (inactive).
`CCc1ccc2c(c1)C(=O)c1ccccc1C2=O`: the “activation” value is 1.3% (inactive).
The same measure, in the same setting: then `c1ccc(-c2ccc(-c3ccccc3)cc2)cc1`, with -3.84% [at 26.2 µM] (inactive).
The same measure, in the same setting: then `CCCC(=O)OCc1ccccc1`, with -2.99% (inactive); and `CC(C)(C)N`, with -5.97% (inactive); and `CCOc1ccccc1O`, with -3.76% (inactive).
Same read-out and setting: the result for `Cc1c(N=C=O)cccc1N=C=O` reads 1.09% [at 78.9 µM] (inactive); that for `O=C1c2ccccc2C(=O)c2c1ccc(O)c2O`, 5.59% (inactive); that for `CC(O)C(C)O` (stereo not given), -2.18% [at 78.9 µM] (inactive).
Turning to `O=C(OCCOCCOCCOC(=O)c1ccccc1)c1ccccc1`, the “activation” value is 0.16% (inactive).
As to `C1=COCCC1`, the “activation” value was 0.144% (inactive).
In the case of `Cc1ccc2c(Cl)cc(Cl)c(O)c2n1`, the Potency was 9.52 µM (active).
With `C=CC(C)(O)CC/C=C(/C)CCC=C(C)C` (stereo not given), the “activation” value was 1.88% (inactive).
The same measure, in the same setting: the result for `C=CC(=O)NC(C)(C)C` reads -0.214% (inactive).
The same measure, in the same setting: the result for `O=S(=O)(O)c1cc(Cl)c(Cl)cc1Cl` reads 7.64% (inactive); that for `FC1(F)C(F)(F)C(F)(F)C2(F)C(F)(C1(F)F)C(F)(F)C(F)(F)C1(F)C(F)(F)C(F)(F)C(F)(F)C(F)(F)C12F` (stereo not given), 0.547% (inactive); that for `O=[N+]([O-])c1ccc(Cl)cc1Cl`, -0.372% (inactive).
Consider `CCCCCC1CCC(=O)O1` (stereo not given), for which the “activation” value was -1.35% (inactive).
In the case of `CCCCCCCCCCCCCCCCCCCl`, the activation was -5.7% [at 7.08 µM] (inactive).
On the same count and under the same terms, the result for `c1ccc(CN(Cc2ccccc2)Cc2ccccc2)cc1` reads 0.782% (inactive).
In the case of `CCCCCCCCOCCCN`, the “activation” value was -7.97% (inactive).
The same measure, in the same setting: the result for `Nc1ncnc2c1ncn2[C@@H]1O[C@H](CO)[C@@H](O)[C@H]1O` reads 3.04% (inactive); that for `CC(C)=CCC/C(C)=C/C=N/O`, -0.564% (inactive).
Still for that read-out and setting: the result for `Cc1cc(N)n(-c2ccccc2)n1` reads 3.5% (inactive); that for `O=C(Nc1ccccc1)c1cc([N+](=O)[O-])ccc1Cl`, -3.45% (inactive).
Still for that read-out and setting: the result for `OCCOc1cccc(OCCO)c1` reads 4.65% (inactive).
Regarding `COc1ccc(C(=O)c2ccc(C)cc2)c(O)c1`, the Potency result is “inactive”.
For `O=C(O)c1ccncc1`, the “activation” value is -0.65% [at 78.9 µM] (inactive).
`O=C1CCCN1CCO`: the “activation” value was 5.87% (inactive).
Turning to `O=C1c2ccccc2C(=O)C1c1ccc2cc(S(=O)(=O)O)cc(S(=O)(=O)O)c2n1`, the “activation” value was 1.05% [at 78.9 µM] (inactive).
On the same count and under the same terms, the result for `C=C(C)C(=O)OCCCCCCCCCCOC(=O)C(=C)C` reads -2.36% (inactive).
The same measure, in the same setting: then `O=[N+]([O-])c1cccc(I)c1`, with -3.62% (inactive); and `COc1ccc(C(=O)Nc2ccccc2)cc1[N+](=O)[O-]`, with -1.61% [at 78.9 µM] (inactive); and `CC(C)CCCCCOC(=O)CS`, with 0.517% (inactive).
Regarding `CCCCCCCCS`, the “activation” value was -0.493% [at 78.9 µM] (inactive).
`O=C(O)c1cc(C(=O)O)cc([N+](=O)[O-])c1`: the “activation” value is -1.69% (inactive).
The same measure, in the same setting: then `O=P(c1ccccc1)(c1ccccc1)c1ccccc1`, with -3.88% (inactive); and `CC(=O)OCC(=O)[C@@]1(O)CC[C@H]2[C@@H]3CCC4=CC(=O)C=C[C@]4(C)[C@@]3(F)[C@@H](O)C[C@@]21C`, with 8.21% [at 26.2 µM] (inactive).
